# Experimental data as given in ChEMBL document CHEMBL3988442, “University of Dundee, Small-Polar-MMV Screening Library” (2021).
# Screen size: about 48,000 compounds; about 13,000 (27%) showed an effect of 50% or more. Some of the results follow.
# System: Wolbachia pipientis
# Test: Anti-Wolbachia Cell-Based Screen
# Type: functional
# Set-up: scale not given: in the data most compounds retested in dose-response had high values
# Settings: 5 µM
row,Structure (SMILES),Percent Effect [%]
1,COC(=O)c1cccc(CN(C)C(C)c2ccccn2)c1 (stereo not drawn),109
2,CN1CC2(CCN(C(=O)Cc3ccc(O)c(F)c3)CC2)CC1=O,-5.557
3,COCCNC(=O)NC1(c2nc(C)no2)CCCCC1,-1.61
4,O=C(NCCCNCC1CNc2ccnn2C1)c1ccccc1 (stereo not drawn),-22.14
5,Cn1cc(N2C(=O)CC[C@@H]3[C@H]2CCN3CCc2ccccc2)cn1.O=C(O)C(F)(F)F.O=C(O)C(F)(F)F,83.57
6,CN(C)[C@@H]1COC[C@@H]2CN(Cc3ccc4c(c3)OCO4)C[C@@H]21.O=C(O)C(F)(F)F.O=C(O)C(F)(F)F,-14.92
7,CCN1CCCCC1C(=O)N1CCc2onc(-c3ccc(Cl)cc3)c2C1 (stereo not drawn),6.805
8,c1cnc(N2CCCC(c3cncc(-n4ccnc4)n3)C2)nc1 (stereo not drawn),115.9
9,CN(Cc1ccc(-n2ccnc2)cc1)Cc1ncc[nH]1,-4.002
10,O=C(O)C(F)(F)F.O=C1[C@@H]2CCN(Cc3ccoc3)C[C@@H]2OCCN1Cc1cccc(F)c1,7.665
11,CNC(=O)CCc1cc(C)nc(C2CCCN2)c1 (stereo not drawn),-6.068
12,CCNC(=O)c1ccnc(N2CCCC(COc3ccccc3C)C2)c1 (stereo not drawn),3.224
13,COC1CN(C(=O)CC2CCCC2)CCC(=O)N(C)c2ccccc21 (stereo not drawn),101.3
14,Fc1cccc(N2CCOC3(CCCN(c4cnccn4)C3)C2)c1 (stereo not drawn),11.27
15,CN1CCN(CC2CC2)C(=O)c2cnc(N3CCC(CO)CC3)nc21,85.31
16,CNC(=O)c1cc(NC(=O)NCC2CCS(=O)(=O)C2)ccc1OC (stereo not drawn),-3.737
17,Cc1noc(Cl)c1CC(=O)NCCOc1ccc(F)cc1F,16.27
18,Cc1noc2ncc(C(=O)NCC3CCOC3)cc12 (stereo not drawn),-15.76
19,CC(C)c1nc(CNc2ccc(N3CCC(CO)CC3)cn2)cs1,0.232
20,CN(C)C(=O)CN1CCCC1c1cccc(Cc2ccccc2F)n1 (stereo not drawn),121.7
21,O=C1NC(c2ccccc2)=N[C@@]12CC[C@@H]1CN(Cc3nccs3)C[C@@H]12,-1.68
22,CN(C)c1ncc(I)c(C2CCCN2C)n1.Cl (stereo not drawn),88.04
23,CCC1CN(CCC(=O)N(C)C)CCN1CCOC (stereo not drawn),-4.079
24,Cc1nc(C(=O)N2CCCC(c3nc(C(C)C)cs3)C2)c[nH]1 (stereo not drawn),27.35
25,NC(=O)CCCNC(=O)Cc1cccc(I)c1,-16.28
26,Cc1nccn1-c1cc(CNC(=O)CCNC(=O)C2CCCC2)ccn1,5.543
27,COc1cccc(Nc2nc(N3CCCC3)nc3c2CNCC3)c1.Cl,154.5

row,Structure (SMILES),Percent Effect [%]
1,COCC1c2c(cnn2CC2CC2)CCN1Cc1ccc(OC)cc1 (stereo not drawn),-7.562
2,COc1c(C(=O)N2CCOC(c3cccs3)C2)c(C)nn1C (stereo not drawn),-3.946
3,COCCN1CCCC(c2ncc(C(=O)N(C)C)c(C)n2)C1 (stereo not drawn),128.7
4,COC(=O)N1CCCCC1C(=O)N1CCC(c2ccncc2)CC1 (stereo not drawn),-8.744
5,Cc1nc(-c2cccc(C(=O)N(C)C)c2)cs1,-24.42
6,CN1CCN(CCn2cnc3c(F)cccc3c2=O)CC1,0.6334
7,COc1ncc(CN2CCOC(Cc3cccc4ccccc34)C2)cn1 (stereo not drawn),-6.808
8,CC(=O)N1N=C(c2cccs2)OC1C(=O)NCCc1cccc(Cl)c1 (stereo not drawn),135.3
9,CC(C)NC(=O)N1CCC2(CC1)NC(=O)CC2c1ccncc1.O=C(O)C(F)(F)F (stereo not drawn),-5.587
10,O=C(NCCn1cccn1)C1CCC(=O)N(CC2CCCCC2)C1 (stereo not drawn),7.611
11,O=C1CSCN1Cc1nc(-c2ccc(N3CCCCC3)cc2)no1,-5.803
12,O=C(C1CCCCC1)N1CCC2(COc3ncccc3S(=O)(=O)N2)C1 (stereo not drawn),116.2
13,O=C1CC[C@H]2CN(Cc3ncc[nH]3)CC[C@H]2N1CC1CCNCC1,-8.264
14,COc1cccc(F)c1C(=O)N1C[C@@H](CN(C)CCO)[C@@H](CO)C1,0.09463
15,CNC(=O)CS(=O)(=O)Cc1coc(-c2ccc(OC)cc2)n1,-17.74
16,CC1CCN(S(=O)(=O)c2cccnc2)c2ccccc2S1 (stereo not drawn),-3.494
17,CN(Cc1nccn1C)S(=O)(=O)c1cccc(C#N)c1,5.7
18,O=C(c1ccn(-c2ccc(F)cc2)n1)N1CCCC(n2ccnc2)C1 (stereo not drawn),97.03
19,Cc1ccccc1CC(C)(C)NC(=O)c1cccc(OCC(N)=O)c1,-9.051
20,CCc1nc(C)c([C@H]2CN(C)C[C@@H]2C(=O)NCc2ccccc2OC)[nH]1,-8.879
21,CNC(=O)CN(C)C1CCN(c2ccc(Cl)cc2)CC1,12.22
22,Cc1ccc(C(=O)Nc2ccc(N3CCC(O)CC3)c(C#N)c2)s1,-23.53
23,COc1ccc(-n2nnc(C(N)=O)n2)cc1,106.9
24,CCCc1cc(CN(C)C2CSCCSC2)n[nH]1,-33.01
25,CC(CC#N)NC(=O)c1cc(Br)c2c(c1)OCCO2 (stereo not drawn),3.147
26,COCCC(=O)N1CCC(c2cncc(Oc3cccnc3)n2)CC1,116.7
